Not all results are given here.
aSyn 5UTR act: Activators via SNCA 5'UTR binding, MLPCN; hit rate 7.1% among 300,000; activity score, % (tested at 7.5 µM), hits read low; AID 1814, 2009; alpha-synuclein 5'UTR reporter, activators screen; in the data active = activity score below about -60%
Starred values were filed as active, the others as inactive.

Screening O=C(/C=C/c1c[nH]c2ccccc12)c1ccccc1 returned aSyn 5UTR act -330*.
Screening CN(C(=O)COC(=O)c1c2c(nc3ccccc13)/C(=C/c1cccc([N+](=O)[O-])c1)CCC2)C1CCS(=O)(=O)C1 (stereo not given) returned aSyn 5UTR act 72.
CCOC(=O)N1CCC(=NNc2nc3ccccc3s2)CC1 was read as aSyn 5UTR act -112*.
Cc1ccc(CSCC(=O)Nc2ccccc2C(=O)O)cc1 was read as aSyn 5UTR act -94*.
`CC(C)NC(=O)c1cc(-c2cccs2)on1` gave aSyn 5UTR act -127*.
`COc1ccc(-c2cn3cccnc3n2)cc1Br` gave aSyn 5UTR act -66*.
For Cc1cc(NC(C)c2ccccc2)n2ncc(-c3ccccc3)c2n1 (stereo not given) the results were aSyn 5UTR act -83*.
`O=C(Nc1ccccc1F)NC1CCCCCCC1` gave aSyn 5UTR act -115*.
For COc1ccc2nc(NC(=S)NC(=O)c3ccco3)sc2c1 the results were aSyn 5UTR act -133*.
`CCCc1nnc(NC(=O)c2cc3ccccc3o2)s1` gave aSyn 5UTR act -88*.
CCOc1cccc(C(=O)NC(=S)Nc2ccc3c(c2)OCCO3)c1 was read as aSyn 5UTR act -87*.
N#CCC(=O)Nc1ccc(C(=O)OCC(=O)c2ccc3c(c2)OCCO3)cc1 was read as aSyn 5UTR act -112*.
Screening Cc1ccc(NC(=O)NC(=O)N(c2ccccc2)S(C)(=O)=O)cc1 returned aSyn 5UTR act -93*.
O=C(CCSCc1ccccc1F)N1CCN(c2ccccn2)CC1 was read as aSyn 5UTR act -78*.
`O=C(/C=C/c1ccc2c(c1)OCO2)Nc1nc(-c2ccc(F)cc2)cs1` gave aSyn 5UTR act -62*.
Cc1ccc(SC[C@H](c2ccccc2)N2CCN(C)CCC2=O)cc1 was read as aSyn 5UTR act -138*.
`CS(=O)c1ccccc1-c1nc(-c2ccc(Cl)cc2)no1` (stereo not given) gave aSyn 5UTR act -143*.
`Cc1ccc2cc(C#N)c(NCc3ccco3)nc2c1` gave aSyn 5UTR act -67*.
O=c1[nH]c(=O)n([C@H]2C[C@H](O)[C@@H](CO)O2)cc1F was read as aSyn 5UTR act 80.
Screening COc1ccc2cc(C3CC(c4cccs4)=NN3S(C)(=O)=O)c(Cl)nc2c1 (stereo not given) returned aSyn 5UTR act -62*.
`Cc1ccc(-n2ncc3c(NCc4ccco4)ncnc32)cc1C` gave aSyn 5UTR act -183*.
Screening NS(=O)(=O)c1cccc(NC(=O)Nc2ccc(Cl)cc2)c1 returned aSyn 5UTR act -92*.
`O=C(c1ccccc1)c1cc(-c2ccccc2)on1` gave aSyn 5UTR act -108*.
For O=C(Nc1ccc(OC(F)F)c(Cl)c1)c1cccc(OC(F)F)c1 the results were aSyn 5UTR act -83*.
Screening COc1ccc(-c2nc3nc(C)cc(C)n3n2)cc1 returned aSyn 5UTR act -135*.
`CN(C)c1ccc(NC(=S)NC(=O)/C=C/c2ccc(Cl)cc2)cc1` gave aSyn 5UTR act -219*.
For CCOC(=O)C1CCN(C(=O)CN2C(=O)COc3ccc(C(C)(C)C)cc32)CC1 the results were aSyn 5UTR act -111*.
`Cc1ccc(C(=O)N/N=C/c2cn(Cc3ccccc3)c3ccccc23)cn1` gave aSyn 5UTR act 64.
For Cc1ccc(NC(=O)c2cc3cc(OC(F)(F)F)ccc3[nH]2)cc1 the results were aSyn 5UTR act -77*.
Screening COc1ccc(C(=O)Nc2ccc3c(c2)OCCO3)cc1[N+](=O)[O-] returned aSyn 5UTR act -94*.
Screening CCOC(=O)CNC(=O)c1ccc(OCC(F)(F)F)cc1 returned aSyn 5UTR act -76*.
For COc1ccccc1CC(=O)NCc1csc(-c2cccs2)n1 the results were aSyn 5UTR act -117*.
`CCCCN1/C(=C/c2ccc3ccccc3[n+]2CC)Sc2ccccc21` gave aSyn 5UTR act 80.
Cc1cccc(-c2nc(-c3ccncc3)no2)c1 was read as aSyn 5UTR act -68*.
For N#Cc1c(NC(NC(=O)c2ccco2)C(=O)c2ccccc2)sc2c1CCCC2 (stereo not given) the results were aSyn 5UTR act -77*.
`Clc1c(-c2ccccc2)nnn1-c1ccccc1` gave aSyn 5UTR act -65*.
For Cc1ccc(-c2noc(C3CCCN(C(=O)c4ccccc4)C3)n2)o1 (stereo not given) the results were aSyn 5UTR act -154*.
For CCCC(=O)Nc1nc2ccc(OC)cc2s1 the results were aSyn 5UTR act -133*.
CCOc1ccc2nc(NC(=O)Nc3ccccc3)sc2c1 was read as aSyn 5UTR act -131*.
For CN(C)c1ccc(/C=N/N=C/c2ccccc2O)cc1 the results were aSyn 5UTR act -171*.
COc1ccc([N+](=O)[O-])cc1N/C(=N/S(=O)(=O)c1ccccc1)c1ccccc1 was read as aSyn 5UTR act -70*.
Screening COc1ccc(NC(=O)C(=O)NCC2CCCN2S(=O)(=O)c2ccc(C)cc2)cc1 (stereo not given) returned aSyn 5UTR act 91.
For COC(=O)c1ccc(N)c(N=CC2=C(O)CC(C)(C)CC2=O)c1 the results were aSyn 5UTR act -172*.
Screening Cc1ccc(N=Nc2ccc(O)c3ncccc23)cc1 returned aSyn 5UTR act 86.
